# In all, about 66,000 compounds went through this assay and about 960 (1.5%) showed an effect of 50% or more. This is one part of a sample in which strong results are shown more often than they occur.
# System: Trypanosoma brucei
# Test: Trypanosoma brucei 72 hour study
# Assay type: functional, organism-based
# Design: scale not given: in the data most compounds retested in dose-response had high values
structure (smiles),measurement,setting,value
O=C(O)C(F)(F)F.O=C(O)C(F)(F)F.c1cncc(CN2CCn3c(Cn4cncn4)cnc3C2)c1,Percent Effect,"30.3 µM, […]",-106.7%
COc1ccccc1CC1CCCN(CCC(N)=O)C1 (centres undefined),Percent Effect,"30.3 µM, […]",100.1%
CC(C)(C)c1cc(CN2C[C@H]3CC[C@@H]2CN(Cc2cscn2)C3)n[nH]1,Percent Effect,"30 µM, 30.03 µM",14.03%
CCCNC(=O)c1nn(CC)cc1NC(=O)c1cn(C)nc1C,Percent Effect,"30.3 µM, […]",26.24%
CCOC(=O)[C@@H]1[C@@H](OC)C(=O)N(C)C12CCN(C(=O)C(CC)CC)CC2,Percent Effect,"30.3 µM, […]",47.28%
C1CCCN(CC2CCCN(Cc3noc(C4CC4)n3)C2)CC1 (centres undefined),Percent Effect,"30.3 µM, […]",63.76%
CCn1cc2c(n1)CN(Cc1ccncc1)CC2COCC1CC1.O=C(O)C(F)(F)F.O=C(O)C(F)(F)F (centres undefined),Percent Effect,"30 µM, 30.03 µM",16.48%
CC(C)CC(=O)N1CC(=O)c2sc(NC3CCCCC3)nc2C1,Percent Effect,"30.3 µM, […]",-18.82%
CN1CCN(C(=O)[C@H]2C[C@H]3[C@H](CCN3Cc3cccs3)O2)CC1.O=C(O)C(F)(F)F.O=C(O)C(F)(F)F,Percent Effect,"30.3 µM, […]",-15.62%
O=C(c1cnc(-c2ccco2)s1)N1CCCCC1Cn1cccn1 (centres undefined),Percent Effect,"30.3 µM, […]",-0.6425%
CN(C)C1COC2(CCN(Cc3ccc4c(c3)OCO4)CC2)C1.O=C(O)C(F)(F)F.O=C(O)C(F)(F)F (centres undefined),Percent Effect,"30.3 µM, […]",39.28%
c1ccc(-c2cc(CNCCCN3CCCCC3)c3nnnn3c2)cc1,Percent Effect,"30.3 µM, […]",-3.089%
c1ccc(-c2cc(CNCCN3CCOCC3)c3nnnn3c2)cc1,Percent Effect,"30.3 µM, […]",-21.36%
c1ccc(-c2cc(CNCCN3CCCC3)c3nnnn3c2)cc1,Percent Effect,"30.3 µM, […]",99.79%
O=C(N1CCOCC1)N1CCc2ncnc(NC3CCC3)c2CC1.O=C(O)C(F)(F)F,Percent Effect,"30.3 µM, […]",-46.89%
O=C(Cn1cccn1)Nc1ccc(N2CCCCC2)cc1,Percent Effect,"30 µM, 30.03 µM",-14.86%
Cc1cccnc1[C@]1(O)CC[C@H]2CN(Cc3cccc(Cl)c3Cl)C[C@H]21.O=C(O)CC(O)(CC(=O)O)C(=O)O,Percent Effect,"30.3 µM, […]",-4.562%
Cc1ccc(SC2CCCC2)c(C(=O)NCCO)c1,Percent Effect,"30 µM, 30.03 µM",-19.93%
COc1ncccc1CNCc1c(C(C)C)nn(C)c1N(C)C,Percent Effect,"30.3 µM, […]",0.2022%
CC(C)c1nn(C)c(N(C)C)c1CNCC(O)c1cccc(F)c1 (centres undefined),Percent Effect,10 µM,-45.99%
COCc1ccccc1CNCc1c(C(C)C)nn(C)c1N(C)C,Percent Effect,10 µM,-17.78%
Cc1ccc(C(O)CNCc2c(C(C)C)nn(C)c2N(C)C)cc1 (centres undefined),Percent Effect,"30 µM, 30.03 µM",54.73%
CC(C)c1nn(C)c(N(C)C)c1CNCC(O)c1ccccc1 (centres undefined),Percent Effect,"30.3 µM, […]",9.453%
same,Percent Effect,"10 mM, 10 mM as filed; unlikely as a test dose",-25.34%
COc1cccc(CNCc2c(C(C)C)nn(C)c2N(C)C)c1OC,Percent Effect,"30 µM, 30.03 µM",101.8%
Cc1ccc(CN(CCCN2CCOCC2)Cc2[nH]cnc2C)o1.O=C(O)CC(O)(CC(=O)O)C(=O)O,Percent Effect,"30.3 µM, […]",-12.11%
CN(C)CCNC(=O)C1Cc2nc(-c3ccccc3)sc2N1CC1CC1.O=C(O)C(F)(F)F (centres undefined),Percent Effect,"30.3 µM, […]",23.06%
O=C(C1CCOCC1)N1CCc2onc(COc3cccnc3)c2C1.O=C(O)C(F)(F)F,Percent Effect,"30.3 µM, […]",-638.1%
COc1cc(CN(C)[C@@H]2COC[C@H]2c2ccc(F)cc2)cc(OC)c1.O=C(O)CC(O)(CC(=O)O)C(=O)O,Percent Effect,"30.3 µM, […]",-25.55%
Cc1ccc(N2CC[C@H]3O[C@@H](C(=O)N4CCCO4)CC[C@H]32)nn1.O=C(O)C(F)(F)F,Percent Effect,"30.3 µM, […]",-45.1%
COc1ccc(CNC(=O)Nc2cccnc2N2CCCC2)cc1OC,Percent Effect,"30.3 µM, […]",-31.53%
COc1ccc(CNC(=O)Nc2cccnc2N2CCCC2)cc1,Percent Effect,"30.3 µM, […]",-33.31%
COc1ccc(CNC(=O)Nc2cccnc2N2CCCC2)cc1O,Percent Effect,"30 µM, 30.03 µM",51.01%
CC1CCN(CC(=O)NC2CCN(C(C)c3ccccc3)CC2)CC1.Cl (centres undefined),Percent Effect,"30.3 µM, […]",21.99%
COc1ccc(CN2CCC3(CC2)CCN(c2cnn(C)c2)C3=O)cc1.O=C(O)C(F)(F)F,Percent Effect,"30 µM, 30.03 µM",29.53%
CN(C)c1nc2c(c(N(C)Cc3n[nH]c4c3CCCC4)n1)CCNCC2,Percent Effect,"30 µM, 30.03 µM",21.59%
CN(Cc1n[nH]c2c1CCCC2)c1nc(C2CC2)nc2c1CCNCC2,Percent Effect,"30 µM, 30.03 µM",53.53%
CN(Cc1n[nH]c2c1CCC2)c1nc(C2CCCC2)nc2c1CNC2,Percent Effect,"30 µM, 30.03 µM",-1.405%
O=C(C1CCCN(C2CCOCC2)C1)N1Cc2ccccc2C1 (centres undefined),Percent Effect,"30 µM, 30.03 µM",-36.54%
O=C(CN1CCC2(CCCCC2)C1)NCC(F)(F)F,Percent Effect,"30.3 µM, […]",100.3%
CC(C)(C)C(O)CN1CCN(CC(=O)NCC(F)(F)F)CC1 (centres undefined),Percent Effect,"30 µM, 30.03 µM",-50.05%
O=C(CN1CCSC2(CCCCC2)C1)NCC(F)(F)F,Percent Effect,"30.3 µM, […]",27.46%
CCNC(=O)[C@@H]1C[C@H](N)CN1C(=O)c1c[nH]c2ccccc12,Percent Effect,"30.3 µM, […]",-39.66%
CCN(CC)C(=O)CN1CCC2(C=Cc3cc(Cl)c(C)cc3O2)CC1,Percent Effect,"30.3 µM, […]",99.22%
Cc1cc2c(cc1Cl)C=CC1(CCN(CC(=O)N3CCCC3)CC1)O2,Percent Effect,"30.3 µM, […]",-16.81%
Cc1cc2c(cc1Cl)C=CC1(CCN(CC(=O)N3CCOCC3)CC1)O2,Percent Effect,"30.3 µM, […]",-3.407%
CNC(=O)N1C[C@H]2C[C@H](C(=O)NCc3cccnc3)[C@@H](C1)O2.O=C(O)C(F)(F)F,Percent Effect,"30 µM, 30.03 µM",41.37%
Cc1noc(C)c1C(=O)N1CCC(c2[nH]ncc2S(C)(=O)=O)C1 (centres undefined),Percent Effect,"30.3 µM, […]",-19.64%
CN(CC1CCOCC1)C(C(=O)O)c1cccc(F)c1F (centres undefined),Percent Effect,"30 µM, 30.03 µM",-18.13%
c1ccc(CCN2CCN(c3ccc4nncn4n3)CC2)cc1,Percent Effect,10 µM,-2.806%
c1ccc(OCCCN2CCN(c3ccc4nncn4n3)CC2)cc1,Percent Effect,"30 µM, 30.03 µM",53.47%
c1ccc(CCN2CCN(c3ccc4nncn4n3)CC2)nc1,Percent Effect,"30 µM, 30.03 µM",14.18%
Clc1ccccc1CCN1CCN(c2ccc3nncn3n2)CC1,Percent Effect,10 µM,55.98%
FC(F)(F)COCCN1CCN(c2ccc3nncn3n2)CC1,Percent Effect,"30 µM, 30.03 µM",29.6%
c1ccc(CCCN2CCN(c3ccc4nncn4n3)CC2)cc1,Percent Effect,10 µM,-24.8%
COCCN1CCC2(CC1)CC(NC(=O)CN(C)C)c1ccccc1O2.O=C(O)C(F)(F)F.O=C(O)C(F)(F)F (centres undefined),Percent Effect,"30.3 µM, […]",-3.899%
CNC(=O)[C@H]1C[C@@H]2CN(C(=O)c3ccncc3)C[C@@H]2N1S(C)(=O)=O.O=C(O)C(F)(F)F,Percent Effect,"30.3 µM, […]",-12.29%
Cc1cnc(N2CCc3cc(C(=O)O)c(N(C)C)nc3CC2)nc1.O=C(O)C(F)(F)F,Percent Effect,"30.3 µM, […]",-16.6%
O=C(NCC1CCN(CCc2ccccc2)C1)c1cc(Cl)c[nH]1 (centres undefined),Percent Effect,"30 µM, 30.03 µM",-9.095%
COC(=O)c1ccc(N2CCN(C(=O)C3CCC3)C(C)C2)cc1 (centres undefined),Percent Effect,"30 µM, 30.03 µM",50.56%
COC(=O)c1ccc(N2CCN(C(=O)C3CC3)C(C)C2)cc1 (centres undefined),Percent Effect,"30 µM, 30.03 µM",-2.442%
COC(=O)c1ccc(N2CCN(C(=O)c3cc(C)no3)C(C)C2)cc1 (centres undefined),Percent Effect,"30.3 µM, […]",29.28%
COC(=O)c1ccc(N2CCN(C(=O)c3ccncc3)C(C)C2)cc1 (centres undefined),Percent Effect,"30 µM, 30.03 µM",41.83%
COC(=O)c1ccc(N2CCN(C(=O)c3ccco3)C(C)C2)cc1 (centres undefined),Percent Effect,"30.3 µM, […]",90.39%
CCC(=O)N1CCN(c2ccc(C(=O)OC)cc2)CC1C (centres undefined),Percent Effect,"30 µM, 30.03 µM",6.915%
Cl.Nc1nc(Nc2ccccc2)cc(N2CCNCC2)n1,Percent Effect,"30.3 µM, […]",-11.41%
same,Percent Effect,"10 mM, 10 mM as filed; unlikely as a test dose",-70.99%
Cn1cccc1C(=O)N1CCN(CC2CC2)c2ncccc2C1,Percent Effect,"30 µM, 30.03 µM",57.2%
O=C(c1cccs1)N1CCN(CC2CC2)c2ncccc2C1,Percent Effect,"30 µM, 30.03 µM",-33.24%
CN1CCN(C(=O)c2cccn2C)Cc2cccnc21,Percent Effect,"30.3 µM, […]",-5.91%
Cc1nc(C(=O)NS(=O)(=O)c2cccc(C#N)c2)cs1,Percent Effect,"30.3 µM, […]",2.101%
COCC1c2c(cnn2CC2CC2)CCN1Cc1ccc(C)o1.O=C(O)C(F)(F)F.O=C(O)C(F)(F)F (centres undefined),Percent Effect,"30.3 µM, […]",-1.349%
O=C(NCCc1ccn(-c2ccccc2)n1)N1CCCC(O)C1 (centres undefined),Percent Effect,10 µM,103.1%
CCOC1CCN(C(=O)NCCc2ccn(-c3ccccc3)n2)CC1,Percent Effect,10 µM,-34.62%
COc1ccccc1CNC(=O)N1CCCC(CO)C1 (centres undefined),Percent Effect,"30 µM, 30.03 µM",-45.66%
CCOC1CCCN(C(=O)NCCc2ccn(-c3ccccc3)n2)C1 (centres undefined),Percent Effect,"30 µM, 30.03 µM",99.66%
CCOC1CCCN(C(=O)c2nn(-c3ccccc3F)cc2O)C1 (centres undefined),Percent Effect,"30.3 µM, […]",-12.09%
O=C(NCCc1ccn(-c2ccccc2)n1)N1CCCC(CO)C1 (centres undefined),Percent Effect,10 µM,104%
O=C(NCCC1Cc2ccccc2C1)N1CCCC(O)C1 (centres undefined),Percent Effect,"30.3 µM, […]",-66.43%
O=C(NCC1CCCN(C(=O)NCCc2ccccc2)C1)c1ccco1 (centres undefined),Percent Effect,"30.3 µM, […]",15.56%
O=C(NCc1nn(-c2ccccc2)c2c1CCC2)N1CCCC(O)C1 (centres undefined),Percent Effect,10 µM,-55.19%
CSc1ccccc1C(=O)N1C[C@H]2CC[C@@H]1CN(C(=O)N(C)C)C2,Percent Effect,"30 µM, 30.03 µM",-19.87%
O=C(O)C(F)(F)F.O=C([C@H]1CC[C@@H]2[C@@H](CCN2C2CCCC2)O1)N1CCOCC1,Percent Effect,"30.3 µM, […]",3.599%
Cc1ccc(CN2CCC3(CCC3NC(=O)c3ccn(C)c3)CC2)s1.O=C(O)C(F)(F)F (centres undefined),Percent Effect,"30 µM, 30.03 µM",-8.436%
COc1c(CNCCNC(=O)c2ccccc2)c(C)nn1C.Cl,Percent Effect,"30.3 µM, […]",-11.06%
CCN(C)S(=O)(=O)NCC(O)c1c(Cl)cccc1Cl (centres undefined),Percent Effect,"30 µM, 30.03 µM",-61.52%
Cc1ccccc1N1CCN(C(=O)c2ccc[nH]2)C(C)C1 (centres undefined),Percent Effect,"30 µM, 30.03 µM",53.58%
CSc1ncc(C(=O)N2CCN(c3ccccc3C)CC2C)cn1 (centres undefined),Percent Effect,"30.3 µM, […]",-20.66%
Cc1ccccc1N1CCN(C(=O)c2cscn2)C(C)C1 (centres undefined),Percent Effect,"30.3 µM, […]",-44.71%
CNc1cc(C(=O)NCCC2=CSC3=NCCCN23)ccn1,Percent Effect,"30.3 µM, […]",4.45%
Cc1cc(C)n(CC2CCCCN2C(=O)c2ccc3c(c2)COC3)n1 (centres undefined),Percent Effect,10 µM,-3.538%
same,Percent Effect,"30.3 µM, […]",12.9%
O=C(CN1CCC(c2cc(=O)n3c(n2)CCCCC3)C1)N1CCCCC1.O=C(O)CC(O)(CC(=O)O)C(=O)O (centres undefined),Percent Effect,"30.3 µM, […]",-90.53%
CC(=O)NC1CC(C)(C)Cc2c1cnn2-c1cccc(F)c1 (centres undefined),Percent Effect,"30 µM, 30.03 µM",-59.29%
CCC(Nc1nnnn1-c1ccccc1)C(=O)NC1CCSCC1 (centres undefined),Percent Effect,"30 µM, 30.03 µM",-25.42%
Cc1nn(-c2ccccc2)c(C)c1CNC(=O)NC1CC1,Percent Effect,"30 µM, 30.03 µM",-13.2%
CC1(C)Cc2c(cnn2-c2cccc(F)c2)C(NC2CCSCC2)C1 (centres undefined),Percent Effect,"30 µM, 30.03 µM",99.5%
CC1(C)Cc2c(cnn2-c2ccccc2)C(NC2CCSCC2)C1 (centres undefined),Percent Effect,"30 µM, 30.03 µM",82.22%
CS(=O)(=O)NC(=O)c1nnn(-c2cccc(F)c2)c1C1CC1,Percent Effect,"30.3 µM, […]",-19.55%
